The text below walks through data of PubChem BioAssay (NCI).

This is part of a sample that, as a whole, favours compounds with a hit. Of some 83,000 tested, about 20% had one in any assay.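 Cell lines were cultured in 96-well plates, exposed to a single compound concentration, and assessed for percent growth 48 hours later.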 Unmarked numbers belong to inactive results. The source made the active and inactive calls. The calls were made as follows: active = growth percent below 10; inactive = the rest.

Among the test systems are NCI-H23 lung; NCI-H226 lung; NCI-H322M lung; HOP-62 NSCLC; NCI-H460 lung; HOP-92 NSCLC; NCI-H522 lung; A549/ATCC NSCLC; 786-0 renal; DU-145 prostate; K-562 leukemia; MALME-3M melanoma; MDA-MB-231 breast; RXF 393 renal; SF-268 CNS; SF-295 CNS; SF-539 CNS; UACC-257 melanoma; M14 melanoma.
What all share (experiment): NCI-60 one-dose screen, 48 h (100 = growth as untreated, 0 = no growth, -100 = all killed)
What all share (conditions): 10 µM unless noted

As to `CCCCCCN(CCCCCC)CC(O)c1cccc2ccc(Cl)cc12` (configuration not stated), the growth in the experiment on NCI-H23 lung was 38.8%; in the experiment with NCI-H226 lung, 85.6%; in the experiment on NCI-H322M lung it was 66.4%; in the experiment on HOP-62 NSCLC it was 31.8%; with NCI-H460 lung, 44%; in the experiment with HOP-92 NSCLC it was 3.01% (active). Further, the growth in the experiment on NCI-H522 lung is 38.1%; in the experiment with A549/ATCC NSCLC it was 67.2%; in the experiment on 786-0 renal it was 53.2%; in the experiment on DU-145 prostate, 61.8%; in the experiment with K-562 leukemia, 32.9%; with MALME-3M melanoma, 65.6%. In addition, the growth in the experiment with MDA-MB-231 breast is 43.3%; in the experiment on RXF 393 renal, 24.1%; with SF-268 CNS, 121%; with SF-295 CNS it was 42%; with SF-539 CNS, 65.5%; in the experiment on UACC-257 melanoma it was 74.4%. For the same compound, the growth in the experiment on M14 melanoma was 63.3%.

Take `COc1ccc(-n2ncn(CCCCCCn3cnn(-c4ccc(OC)cc4)c3=O)c2=O)cc1`: the growth is 82.9% in the experiment on NCI-H23 lung; 80.3% in the experiment on NCI-H226 lung; 88.4% in the experiment on NCI-H322M lung; 89.5% with HOP-62 NSCLC; 103% with NCI-H460 lung; 89.4% with HOP-92 NSCLC. The growth is 76.3% in the experiment with NCI-H522 lung; 96.7% in the experiment on A549/ATCC NSCLC; 96.7% in the experiment with 786-0 renal; 101% in the experiment on DU-145 prostate; 72.7% with K-562 leukemia; 95.7% with MALME-3M melanoma. Further, the growth is 87.4% with MDA-MB-231 breast; 98.2% in the experiment on RXF 393 renal; 91.4% with SF-268 CNS; 93.6% in the experiment with SF-295 CNS; 91.7% in the experiment on SF-539 CNS; 101% in the experiment with UACC-257 melanoma. In the experiment on M14 melanoma, the growth is 97.5%.

In the case of `C[C@@H]1C(=O)N(C[C@H](Cc2ccccc2)N(Cc2ccccc2)Cc2ccccc2)[C@]1(Cc1ccccc1)C(=O)OC(C)(C)C`, the growth with NCI-H23 lung is 42%; with NCI-H226 lung it was 47.8%; with NCI-H322M lung it was 87.9%; with HOP-62 NSCLC, 81.6%; in the experiment with NCI-H460 lung, 54%; in the experiment on HOP-92 NSCLC, 46.3%. In addition, the growth with NCI-H522 lung was 50.9%; in the experiment on A549/ATCC NSCLC it was 60%; in the experiment on 786-0 renal it was 72.6%; in the experiment on DU-145 prostate it was 77.6%; with K-562 leukemia, 51.6%; in the experiment on MALME-3M melanoma, 88%. The growth in the experiment on MDA-MB-231 breast was 61.9%; in the experiment with RXF 393 renal, 68.5%; in the experiment on SF-268 CNS, 69.8%; with SF-295 CNS, 40.3%; in the experiment on SF-539 CNS it was 91%; in the experiment on UACC-257 melanoma, 45.1%. Further, the growth with M14 melanoma is 75.4%.

Take `O=C1NCC(=O)N(Cc2ccco2)[C@H]1Cc1ccccc1`: the growth in the experiment on NCI-H23 lung is 100%; in the experiment on NCI-H226 lung, 89%; with NCI-H322M lung, 112%; in the experiment with HOP-62 NSCLC, 81.6%; in the experiment with NCI-H460 lung it was 103%; in the experiment on HOP-92 NSCLC, 88.7%. Moreover, the growth in the experiment on NCI-H522 lung was 88.2%; with A549/ATCC NSCLC it was 102%; in the experiment on 786-0 renal, 95.1%; in the experiment on DU-145 prostate, 110%; in the experiment with K-562 leukemia, 107%; with MALME-3M melanoma it was 110%. Besides, the growth is 89.1% with MDA-MB-231 breast; 117% with RXF 393 renal; 102% in the experiment with SF-268 CNS; 96.5% in the experiment on SF-295 CNS; 97.9% with SF-539 CNS; 86.9% in the experiment with UACC-257 melanoma. Moreover, the growth in the experiment on M14 melanoma is 98.2%.

As for `CCN(CC)CC(O)CNc1c2ccc(Cl)cc2nc2ccc(OC)cc12` (configuration not stated), the growth with NCI-H23 lung was -39.1% (active); in the experiment on NCI-H226 lung it was 46.7%; in the experiment on NCI-H322M lung it was -27.1% (active); with HOP-62 NSCLC it was -47.1% (active); with NCI-H460 lung, 0.742% (active); in the experiment with HOP-92 NSCLC it was -13.9% (active). Besides, the growth in the experiment on NCI-H522 lung was -65.7% (active); in the experiment on A549/ATCC NSCLC, -72.9% (active); in the experiment with 786-0 renal, -16.1% (active); in the experiment with DU-145 prostate, -26.4% (active); in the experiment with K-562 leukemia it was -10.3% (active); in the experiment with MALME-3M melanoma, -98.4% (active). The growth is -33.4% (active) in the experiment with MDA-MB-231 breast; -80.8% (active) in the experiment with RXF 393 renal; 14.8% in the experiment with SF-268 CNS; 10.8% in the experiment on SF-295 CNS; -61.3% (active) with SF-539 CNS; -87% (active) with UACC-257 melanoma. Further, the growth in the experiment with M14 melanoma was -94.2% (active).

Regarding `C#CC[C@H](N)C(=O)O`, the growth is 103% [20 µM] in the experiment on NCI-H23 lung; 106% [20 µM] with NCI-H226 lung; 97.8% [20 µM] with NCI-H322M lung; 94.4% [20 µM] in the experiment on HOP-62 NSCLC; 104% [20 µM] with NCI-H460 lung; 87.3% [20 µM] in the experiment on HOP-92 NSCLC. The growth is 89.2% [20 µM] in the experiment on NCI-H522 lung; 99% [20 µM] with A549/ATCC NSCLC; 98.1% [20 µM] in the experiment with 786-0 renal; 104% [20 µM] in the experiment with DU-145 prostate; 96.8% [20 µM] in the experiment with K-562 leukemia; 97% [20 µM] in the experiment on MALME-3M melanoma. Further, the growth in the experiment with MDA-MB-231 breast was 99.1% [20 µM]; in the experiment on RXF 393 renal, 114% [20 µM]; in the experiment on SF-268 CNS, 99.8% [20 µM]; in the experiment on SF-295 CNS it was 102% [20 µM]; in the experiment with SF-539 CNS, 96% [20 µM]; in the experiment with UACC-257 melanoma it was 101% [20 µM]. The growth in the experiment on M14 melanoma was 100% [20 µM].

On to `O=c1ccn(C2OC(F)(CO)C(O)C2F)c(=O)[nH]1` (configuration not stated), for which the growth is 100% in the experiment with NCI-H23 lung; 102% with NCI-H226 lung; 113% in the experiment with NCI-H322M lung; 82.7% in the experiment on HOP-62 NSCLC; 107% in the experiment with NCI-H460 lung; 98.1% with HOP-92 NSCLC. Further, the growth with NCI-H522 lung is 75%; with A549/ATCC NSCLC, 104%; with 786-0 renal, 96%; in the experiment with DU-145 prostate it was 110%; with K-562 leukemia, 112%; with MALME-3M melanoma it was 110%. In addition, the growth in the experiment with MDA-MB-231 breast was 114%; with RXF 393 renal, 141%; in the experiment on SF-268 CNS, 100%; in the experiment on SF-295 CNS, 98.3%; with SF-539 CNS it was 100%; in the experiment on UACC-257 melanoma, 95.1%. Besides, the growth with M14 melanoma was 95.3%.

Turning to `COc1ccc(N=c2nc3sc4cc(Cl)ccc4n3c(N)c2C#N)cc1`, the growth in the experiment with NCI-H23 lung was 66.5%; in the experiment on NCI-H226 lung, 24.4%; with NCI-H322M lung it was 93.4%; with HOP-62 NSCLC it was 102%; with NCI-H460 lung it was 102%; in the experiment on HOP-92 NSCLC, 88.4%. The growth in the experiment on NCI-H522 lung is 88.6%; with A549/ATCC NSCLC, 62.4%; with 786-0 renal, 22.1%; in the experiment on DU-145 prostate it was 105%; in the experiment with K-562 leukemia, 98.9%; in the experiment with MALME-3M melanoma, 77.4%. The growth in the experiment with MDA-MB-231 breast was 76.4%; in the experiment with RXF 393 renal, 52%; in the experiment with SF-268 CNS, 60.1%; in the experiment on SF-295 CNS, -3.63% (active); in the experiment with SF-539 CNS, 103%; in the experiment with UACC-257 melanoma, 61.6%. Further, in the experiment on M14 melanoma, the growth is 70.6%.
